# Reference: PubChem BioAssay (Tox21)
# Values joined by “and” are separate entries in the source; they are usually repeats but may differ in a detail not shown here. Equal entries are not always repeated. Records with an inconclusive call do not appear. A call without a number means that no potency is given here. A structure can be active in one record and inactive in another. Active and inactive are the calls of the source. Calls follow the shape of the dose curve; as a rule, active = well fitted cell-killing curve with a large enough effect in the repeat runs; inconclusive = weak or mixed curves, or effect the other way; inactive = flat fitted curve, though single readings scatter. Positions of bridges follow the written chain, without caps; N, C: chain ends. Non-standard residues stand in square brackets, D forms with d. Residues, ends and D or L forms follow the SMILES beside them. *: point of attachment. X1 = CC[C@@H](C)[C@@H](N)C1=N[C@H](C(=O)*)CS1; d(aIle) = CC[C@H](C)[C@@H](N)C(=O)O; dOrn = NCCC[C@@H](N)C(=O)O
# Test: qHTS assay to identify small molecule that activate the aryl hydrocarbon receptor (AhR) signaling pathway - cell viability counter screen (AID 743086); also: nearly all actives have a fitted effect of over 45% in size
# Conditions: HepG2-AhR-luc viability, CellTiter-Fluor, 24 h; series mostly up to 70.3 µM
# In short: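 HepG2-AhR-luc (HG2L7.5c1) cells, 4000/well, were preincubated 5 h at 37C, exposed to compound in qHTS format for 24 hr at 37C, then given CellTiter-Fluor for 30 min; viability was read as fluorescence in the reporter wells.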
# Potency is read from the fitted curve at half-maximal effect.
row,SMILES,Potency
1,C/C(=C\C(=O)OCCCCCCCCC(=O)O)C[C@@H]1OC[C@H](C[C@@H]2O[C@H]2[C@@H](C)[C@H](C)O)[C@@H](O)[C@H]1O,inactive
2,CC(C)[C@H](NC(=O)[C@H](CC(=O)O)NC(=O)[C@H](CCCCN)NC(=O)[C@@H](N)CCCN=C(N)N)C(=O)N[C@@H](Cc1ccc(O)cc1)C(=O)O (H-RKDVY-OH),inactive
3,NC(=O)[C@@H]1CCCN1C(=O)[C@H](Cc1cnc[nH]1)NC(=O)[C@@H]1CCC(=O)N1,inactive
4,CC[C@H]1OC(=O)[C@H](C)C(=O)[C@H](C)[C@@H](O[C@@H]2O[C@H](C)C[C@H](N(C)C)[C@H]2O)[C@](C)(OC)C[C@@H](C)C(=O)[C@H](C)[C@H]2N(CCCCn3cnc(-c4cccnc4)c3)C(=O)O[C@]12C,inactive and 21.1 µM (active)
5,C[N+](C)(C)CCOP(=O)(O)OP(=O)([O-])OC[C@H]1O[C@@H](n2ccc(N)nc2=O)[C@H](O)[C@@H]1O,inactive
6,Cc1cnc(C(=O)O)c[n+]1[O-],inactive
7,C=CC1=C(C(=O)O)N2C(=O)[C@@H](NC(=O)/C(=N/OCC(=O)O)c3csc(N)n3)[C@H]2SC1 (stereo in doubt),inactive
8,O=P(O)(O)C(O)(Cn1ccnc1)P(=O)(O)O,inactive
9,C=CC[N+]1([C@H]2C[C@H]3[C@@H]4CC[C@H]5C[C@H](O)[C@@H](N6CCOCC6)C[C@]5(C)[C@H]4CC[C@]3(C)[C@H]2OC(C)=O)CCCC1,inactive
10,CC[C@@H](C)[C@@H](N)C1=N[C@H](C(=O)N[C@@H](CC(C)C)C(=O)N[C@@H](CCC(=O)O)C(=O)N[C@@H](C(=O)N[C@@H]2CCCCNC(=O)[C@@H](CC(N)=O)NC(=O)[C@@H](CC(=O)O)NC(=O)[C@@H](Cc3cnc[nH]3)NC(=O)[C@@H](Cc3ccccc3)NC(=O)[C@@H]([C@H](C)CC)NC(=O)[C@@H](CCCN)NC2=O)[C@@H](C)CC)CS1 (X1-LE[d(aIle)][dK][dOrn][dI][dF][dH][dD][dN]; lactam 4-C),inactive
11,Nc1cc(Cl)c(NC2=NCCN2)c(Cl)c1,inactive
12,CCOc1ccc(NC(=S)Nc2ccc(OCC)cc2)cc1,inactive
13,CCc1ncnc2cc(OC)c(OC)cc12,inactive
14,Cc1cc(=O)c(C(=O)N[C@@H](C(=O)N[C@@H]2C(=O)N3C(C(=O)O)=C(CSc4nnnn4C)CS[C@H]23)c2ccc(O)cc2)c[nH]1,inactive
15,CC12CCC(C[N+](C)(CCC[N+](C)(C)C)C1)C2(C)C (stereo unspecified),inactive
16,CN1C(=O)C[C@@H](C(=O)N[C@@H](Cc2cnc[nH]2)C(=O)N2CCC[C@H]2C(N)=O)NC1=O,inactive
17,COC(=O)[C@H]1[C@H]2C[C@H]3c4[nH]c5ccccc5c4CCN3C[C@H]2CC[C@@H]1O,inactive
18,CC[C@@H](C)[C@H](N)C(=O)O,inactive

row,SMILES,Potency
1,C/C(=C(/CCO)SSCC1CCCO1)N(C=O)Cc1cnc(C)nc1N (stereo unspecified),inactive
2,C=C(Nc1ccc(OCC)cc1)Nc1ccc(OCC)cc1,inactive
3,O=C(O)/C=C/C(=O)Nc1ccc(S(=O)(=O)Nc2nccs2)cc1,inactive
4,CC(C)=CCC/C(C)=C/CC/C(C)=C/CC/C(C)=C/CC1=C(C)C(=O)c2ccccc2C1=O,inactive
5,CO/N=C(\C(=O)N[C@@H]1C(=O)N2C(C(=O)O)=C(CSc3nc(C)c(CC(=O)O)s3)CS[C@H]12)c1csc(N)n1,inactive
6,COc1ccc(/C=C/C(=O)O)cc1,inactive
7,NCC1CCC(C(=O)O)CC1 (stereo unspecified),inactive
8,CCN(CC)CCOC[C@H]1O[C@@H](O)[C@H](OCCN(CC)CC)[C@@H](O)[C@@H]1O,inactive
9,CCC(=O)OC(OP(=O)(CCCCc1ccccc1)CC(=O)N1C[C@H](C2CCCCC2)C[C@H]1C(=O)O)C(C)C (stereo partly specified),inactive
10,CC(C)=CCC/C(C)=C/CC/C(C)=C/CC/C=C(\C)CC/C=C(\C)CCC=C(C)C,inactive
11,CCCCCCCCCC(=O)NO,inactive
12,NCCO/C=C/[C@H](N)C(=O)O,inactive
13,N=C(N)n1cccn1,inactive
14,Nc1c(CC(=O)O)cccc1C(=O)c1ccccc1,inactive
15,Cc1ccc(C(C)(C)c2ccc(C)cc2)cc1,inactive
16,CO[C@H]1C[C@H](O[C@H]2[C@H](C)[C@@H](O[C@@H]3O[C@H](C)C[C@H](N(C)C)[C@H]3O)[C@@H](C)C[C@]3(CO3)C(=O)[C@H](C)[C@@H](O)[C@@H](C)[C@@H](C)OC(=O)[C@@H]2C)O[C@@H](C)[C@@H]1O,inactive
17,CC[C@H]1OC(=O)C[C@@H](O)[C@H](C)[C@@H](O[C@@H]2O[C@H](C)[C@@H](O[C@H]3C[C@@](C)(O)[C@@H](O)[C@H](C)O3)[C@H](N(C)C)[C@H]2O)[C@@H](CC=O)C[C@@H](C)C(=O)/C=C/C(C)=C/[C@@H]1CO[C@@H]1O[C@H](C)[C@@H](O)[C@@H](OC)[C@H]1OC,inactive
18,O=C1c2c(O)cccc2[C@H]([C@@H]2O[C@H](CO)[C@@H](O)[C@H](O)[C@H]2O)c2cc(CO)cc(O)c21,inactive
